Peg3 promoter – reduces Peg3 promoter-driven luciferase expression in HeLa; actives 1.7% (n = 360,000); inhibition, % at 20 µM; AID 588405; HeLa PEG-Prom luciferase reporter, luminescence, overnight;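 active = inhibition of at least 50% at 20 µM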
HIF-2a block – inhibitors of HIF-2a; inhibition, % at 18.8 µM; 786-0 RCC cells HIF-2a reporter, luciferase luminescence, overnight; actives 0.72% (n = 360,000);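 active = inhibition of the luminescence signal of 40% or more relative to plate controls, in a single-dose primary screen at 18.75 µM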
KKLEB cytotox – counter-screen for CF NF-kB inhibitors: cytotoxicity; KKLEB CF airway cells viability, ATPlite luminescence, overnight; active compounds read low; cells stimulated with P. aeruginosa culture filtrate; activity change (cytotoxicity), % at 5 µM; actives 0.36% (n = 360,000);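 active = corrected activity change at or below -50% at 5 µM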
CF NFkB inh – cystic fibrosis NF-kB activation inhibition | KKLEB NF-kB-GFP reporter, PAF-induced, GFP fluorescence overnight | inhibition, % at 5 µM | actives 0.86% (n = 360,000);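 active = at least 50% inhibition at 5 µM, scaled per plate between neutral and stimulator controls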;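 note: PAF is a Pseudomonas aeruginosa culture filtrate used as stimulus; plate controls were PAF-stimulated DMSO wells for no effect and unstimulated DMSO wells for full effect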
Shn3 inh set2 – inhibitors of Schnurri-3 3'UTR reporter in osteoblasts; Clone20 osteoblast Shn3 3'UTR firefly luciferase, 24 h; inhibition, % at 12.5 µM; actives 0.52% (n = 360,000);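 active = mean inhibition of at least 75% with every replicate also reaching 75%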;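 note: 0% = median of neutral control wells and 100% = pilot-screen positive control compound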
* marks the source's active call; other numbers are inactive results; ? = inconclusive; · = not tested or not shown. Hits are enriched below; roughly 2.6% of the tested compounds scored in any of these assays.

SMILES	Peg3 promoter	HIF-2a block	KKLEB cytotox	CF NFkB inh	Shn3 inh set2
CC(=O)NC(c1ccco1)c1ccc2cccnc2c1O (stereo not drawn)	12.5	5.3	4.5	-6.9	73.6
Cc1ccc(C(=O)Nc2ccc(CC(=O)O)cc2)o1	10.0	18.2	-0.6	-6.4	-2.7
CCOc1ccc2nc(N(CCCN(C)C)C(=O)c3ccc4c(c3)CCCC4)sc2c1	16.8	-21.8	-13.9	7.1	0.6
Cc1cc(C(=O)Nc2ccccc2)c(C)o1	-81.5	-96.3	-9.3	-2.0	-1.6
Cc1cccc(N(CC(=O)N2CCc3ccccc3C2)S(C)(=O)=O)c1C	22.5	20.1	5.4	-6.0	1.1
CCN(CC)CCNC(=O)c1ccc2c(c1NCCO)C(=O)c1ccccc1C2=O	111.1*	61.6*	-51.7*	76.7*	25.4
Fc1ccccc1-c1ccc(/C=N/Nc2nc3ccccc3[nH]2)o1	-226.3	-184.0	-55.2*	-7.8	-60.4
Cc1cc(N2CCCC2)c(F)cc1/C=C\[N+](=O)[O-]	79.2*	-28.7	3.0	-11.1	29.9
COc1ccccc1C1c2ccc3ccccc3c2Oc2ncn(CCN(C)C)c(=N)c21 (stereo not drawn)	103.0*	-2.2	-14.0	23.8	-3.9
COC(=O)c1ccc(CNC(=O)COC(=O)c2cccs2)cc1	-10.7	1.9	2.2	-4.5	19.0
O=C(Cc1csc(Nc2nc(=S)[nH]c3ccccc23)n1)NCCCN1CCN(c2ccccc2F)CC1	67.5*	10.9	-31.8	-56.1	-2.1
Nc1sc(-c2ccccc2)cc1C(=O)N1CCNCC1	·	-12.0	·	·	·
COc1cccc2sc(N(CCCN(C)C)C(=O)c3ccc(S(=O)(=O)N4CCCc5ccccc54)cc3)nc12	53.6*	9.9	-16.4	4.9	-12.0
COc1cc2c(cc1NC(=O)c1ccccc1-c1ccccc1C(=O)O)-c1ccccc1C2	-2.2	4.5	-11.3	20.8	-11.7
Cc1cc(O)cc2c(=O)c3ccccc3sc12	-180.0	-156.1	-14.7	-89.5	-26.1
Cc1cc(C)nc(SCc2ccc(C(=O)N/N=C/c3ccncc3)cc2)n1	5.8	15.0	-3.5	2.4	9.0
CCC(C)n1c(C)nc2c(c1=O)c1nc3ccccc3nc1n2CCC1=CCCCC1 (stereo not drawn)	76.6*	-30.4	-0.1	-27.9	41.8
CCc1ccc(N2CC(C(=O)OCC(=O)Nc3ccc(C#N)cc3)CC2=O)cc1 (stereo not drawn)	-2.5	2.9	-3.8	9.7	-3.1
Cc1ccc(S(=O)(=O)c2cn(C)c3cc(N4CCN(C)CC4)c(F)cc3c2=O)c(C)c1	75.5*	18.0	-12.5	5.1	6.7
COc1ccc(OC(=O)c2cccc(S(=O)(=O)N3CC(C)OC(C)C3)c2)cc1 (stereo not drawn)	13.9	8.3	6.5	-1.0	9.4
CC(=O)Oc1ccc(N(C(C)=O)S(=O)(=O)c2ccc(C)cc2C)c2ccccc12	-0.6	20.9	-6.9	42.5	-15.4
COc1ccc(S(=O)(=O)n2cnc(C)c2)cc1	36.4	4.3	3.9	-14.0	-16.5
Cc1ccnc(NC(=O)c2cc3ccccc3o2)c1	51.1*	35.4	-41.3	0.3	57.2
CCCCCCCCCCCCCCCC[N+](C)(C)CCN(Cc1ccc(OC)cc1)c1ncccn1	104.5*	86.0*	17.9	6.8	76.8
C1CCC(C(CC2CCCCN2)C2CCCCC2)CC1 (stereo not drawn)	104.0*	-24.8	-17.1	10.3	?
SMILES	Peg3 promoter	HIF-2a block	KKLEB cytotox	CF NFkB inh	Shn3 inh set2
CCOc1ccc(NS(=O)(=O)c2ccc(C(=O)NCCN3CCOCC3)cc2)cc1	0.7	2.8	-2.1	27.4	-1.2
O=C(Cn1cc(C(F)(F)F)cc(Cl)c1=O)NCCc1ccccc1	1.4	16.5	16.2	11.3	96.2*
COc1cc2c(cc1NC(=O)C(Cl)Cl)-c1ccc(NC(=O)C(Cl)Cl)cc1C2	95.6*	-59.6	-14.2	-10.2	6.7
COC(=O)CC1(c2ccccc2)C(=O)c2ccccc2C1=O	6.9	9.8	2.9	8.7	2.2
COc1ccccc1NC(=O)c1oc2ccccc2c1NC(=O)c1cc(OC)c(OC)c(OC)c1	30.3	16.9	-57.7*	55.9*	27.6
COc1ccc(CCNC(=O)c2ccc3c(c2)N(Cc2ccccc2)CCS3)cc1OC	55.2*	3.2	-3.1	16.4	10.3
O=C(OCC12CC3CC(CC(C3)C1)C2)c1ccc(NCc2cc(O)ccc2O)cc1	6.4	81.0*	-42.2	58.5*	98.3*
